The source of these data is PubChem BioAssay (EPA / NIEHS).

A short description of experiment [1]: ATG_TGFb_CIS: Attagene CIS-FACTORIAL HepG2 Assay for human Transforming Growth Factor (TGF) (AID 2282967; active means hit-call score of the fitted dose curve at least 0.9, where 1 is the maximum; inactive means score below 0.9). The conditions noted are these: HepG2 Attagene CIS TGFb reporter, mRNA transcription; actives raise or lower the signal. Summed up: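 Bidirectional fitting relative to DMSO gave the endpoint. Underlying data: reporter mRNA from HepG2 cells carrying transiently transfected cis-regulated reporter constructs, harvested 24 h after dosing and analyzed by RT-PCR and capillary electrophoresis.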

For experiment [2], the target named is Estrogen receptor (Homo sapiens) (UniProt P03372). Briefly: ATG_ERa_TRANS: Attagene TRANS-FACTORIAL HepG2 Assay for human Estrogen Receptor alpha (ERa) (AID 2282970). The conditions noted are these: HepG2 Attagene TRANS ERa GAL4 reporter, mRNA. In a few lines:
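Gal4-fusion ERa transactivation, measured as reporter transcript level in transiently transfected HepG2 cells. Exposure 24 h; RT-PCR plus capillary electrophoresis with fluorescence detection.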

Experiment [3] has as its target Steroid hormone receptor ERR1 (Homo sapiens) (UniProt P11474). Briefly: ATG_ERRa_TRANS: Attagene TRANS-FACTORIAL HepG2 Assay for human Estrogen-Related Receptor alpha (ERRa) (AID 2282971). The settings on record: HepG2 Attagene TRANS reporter, ERRa transactivation. In a few lines: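 HepG2 cells transiently transfected with GAL4-UAS reporter units and chimeric NR-Gal4 constructs; after 24 hour compound incubation, reporter mRNA quantified by RT-PCR, fluorescent labelling and capillary electrophoresis, gain of signal versus DMSO.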

In experiment [4] the target is X-box-binding protein 1 (Homo sapiens) (UniProt P17861). The experiment is described as follows: ATG_Xbp1_CIS: Attagene CIS-FACTORIAL HepG2 Assay for human X-box Binding Protein 1 (XBP1) (AID 2282972; active means hit-call score of the fitted dose curve at least 0.9, where 1 is the maximum; inactive means score below 0.9). The conditions noted are these: HepG2 XBP1 cis-element reporter, Attagene multiplex; actives raise or lower the signal. Summed up:
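Reporter transcripts were quantified by RT-PCR with fluorescent primer extension and capillary electrophoresis after 24 h chemical exposure. Cells: transiently transfected HepG2 carrying cis-regulated reporter constructs; data fitted bidirectionally relative to DMSO.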

The nature of experiment [5]: ATG_M_19_TRANS: Attagene TRANS-FACTORIAL HepG2 Assay for M19 Transcription Factor (Internal Marker) (AID 2282974). The conditions noted are these: HepG2 Attagene TRANS-FACTORIAL M19 internal marker reporter. In a few lines:
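Multiplexed TRANS format: HepG2 liver cells bearing transient GAL4-UAS reporter units, chemical treatment 24 h, reporter transcripts quantified by RT-PCR plus capillary electrophoresis. DMSO defines baseline.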

Experiment [6] concerns the target Estrogen-related receptor gamma (Homo sapiens) (UniProt P62508). Briefly: ATG_ERRg_TRANS: Attagene TRANS-FACTORIAL HepG2 Assay for human Estrogen-Related Receptor gamma (ERRg) (AID 2282977).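 Further: hits increase reporter signal over DMSO so potencies reflect activators.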 The settings on record: HepG2 Attagene TRANS reporter, ERRg transactivation. Summed up:
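Exogenous NR-Gal4 chimera activity measured as reporter transcript induction after 24 h in transiently transfected HepG2 cells. RNA reverse-transcribed, PCR-amplified, 6-FAM-labelled and resolved by capillary electrophoresis; increase over DMSO baseline.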

Experiment [7] addresses Bile acid receptor (Homo sapiens) (UniProt Q96RI1). Briefly: ATG_FXR_TRANS: Attagene TRANS-FACTORIAL HepG2 Assay for Farnesoid X Receptor (FXR) (AID 2282979).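 Further: hits raise reporter mRNA above DMSO so AC50 marks FXR activation.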 The settings on record: HepG2 Attagene TRANS FXR-GAL4 reporter transcription. Summed up: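 HepG2 cells were transiently transfected with GAL4-UAS reporters driven by chimeric NR-Gal4 proteins and dosed for 24 h. Reporter mRNA was quantified by RT-PCR, fluorescent labelling, HpaI digestion and capillary electrophoresis, with gain of signal scored versus DMSO.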

Experiment [8] can be described thus: ATG_M_06_TRANS: Attagene TRANS-FACTORIAL HepG2 Assay for M06 Transcription Factor (Internal Marker) (AID 2282983). The conditions noted are these: HepG2 Attagene TRANS M06 internal marker reporter. Summed up: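 mRNA levels of a reporter transcript, quantified as FAM fluorescence on capillary electrophoresis, served as readout. HepG2 cells expressing exogenous GAL4-chimera reporter constructs were exposed for 24 h. Gain of signal over DMSO was evaluated.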

Experiment [9] is described as follows: ATG_M_32_TRANS: Attagene TRANS-FACTORIAL HepG2 Assay for M32 Transcription Factor (Internal Marker) (AID 2282984). The settings on record: HepG2 Attagene TRANS M32 internal marker reporter. In a few lines: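 Internal-marker readout from a multiplexed transcription reporter panel. HepG2 cells were transfected with GAL4-UAS reporter units, treated 24 hours, and reporter transcript levels determined by fluorescence after RT-PCR and capillary separation.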

Experiment [10] has as its target Nuclear receptor subfamily 4 group A member 2 (Homo sapiens) (UniProt P43354). Briefly: ATG_NURR1_TRANS: Attagene TRANS-FACTORIAL HepG2 Assay for human Nuclear Receptor Related Protein 1 (NURR1) (AID 2282985). The settings on record: HepG2 Attagene TRANS reporter, mRNA readout. In a few lines: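 Endpoint: reporter mRNA increase relative to DMSO. HepG2 cells transfected with reporter units, treated 24 h; RNA processed by RT-PCR, labelling, HpaI digestion and capillary electrophoresis.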

Experiment [11] has as its target Transcriptional activator Myb (Homo sapiens) (UniProt P10242). The experiment is described as follows: ATG_Myb_CIS: Attagene CIS-FACTORIAL HepG2 Assay for human Myeloblastosis (Myb) Proto-Oncogene Transcription Factor (AID 2282986; active means hit-call score of the fitted dose curve at least 0.9, where 1 is the maximum; inactive means score below 0.9). The conditions noted are these: HepG2 Attagene CIS-FACTORIAL Myb reporter transcription; actives raise or lower the signal. In a few lines: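 Using HepG2 liver cells bearing transiently transfected cis-promoter reporter constructs, the assay measures induction or loss of reporter mRNA after 24 hours of dosing. Detection used fluorescently labeled RT-PCR products separated by capillary electrophoresis.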

In experiment [12] the target is Nuclear respiratory factor 1 (Homo sapiens) (UniProt Q16656). Briefly: ATG_NRF1_CIS: Attagene CIS-FACTORIAL HepG2 Assay for human Nuclear Respiratory Factor 1 (NRF1) Orphan Gene (AID 2282987; active means hit-call score of the fitted dose curve at least 0.9, where 1 is the maximum; inactive means score below 0.9). The settings on record: HepG2 NRF1 cis-element reporter, Attagene multiplex; actives raise or lower the signal. In a few lines: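 Reporter mRNA induction or loss in HepG2 cells after 24 h dosing; cis-regulated reporter constructs report endogenous transcription-factor activity. Quantified by RT-PCR/capillary electrophoresis fluorescence, DMSO-referenced.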
Nuclear respiratory factor 1 (Homo sapiens), sequence (Q16656 whole entry, looked up): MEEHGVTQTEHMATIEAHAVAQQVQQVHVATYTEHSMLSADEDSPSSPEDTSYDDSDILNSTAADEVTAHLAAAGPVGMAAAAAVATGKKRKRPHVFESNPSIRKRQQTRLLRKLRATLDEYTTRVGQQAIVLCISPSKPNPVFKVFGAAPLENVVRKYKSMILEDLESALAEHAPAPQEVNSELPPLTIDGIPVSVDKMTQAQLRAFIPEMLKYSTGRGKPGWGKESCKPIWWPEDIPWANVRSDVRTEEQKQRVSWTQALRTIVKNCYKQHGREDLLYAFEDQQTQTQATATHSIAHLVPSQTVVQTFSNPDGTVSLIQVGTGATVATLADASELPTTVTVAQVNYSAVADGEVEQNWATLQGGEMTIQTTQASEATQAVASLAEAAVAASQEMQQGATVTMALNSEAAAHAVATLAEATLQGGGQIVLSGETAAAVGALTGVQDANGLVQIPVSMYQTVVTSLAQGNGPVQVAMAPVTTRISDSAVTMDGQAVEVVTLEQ

The nature of experiment [13]: ATG_GAL4_TRANS: Attagene TRANS-FACTORIAL HepG2 Assay for GAL4 (Internal Marker) (AID 2282976). The conditions noted are these: HepG2 Attagene TRANS GAL4 internal marker reporter. In a few lines: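 Background-control readout: GAL4-UAS reporter transcript in transiently transfected HepG2 cells after 24 h compound exposure. Measured by RT-PCR, 6-FAM primer extension, HpaI digest and capillary electrophoresis; gain-of-signal fit versus DMSO.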

The target in experiment [14] is Glucocorticoid receptor (Homo sapiens) (UniProt P04150). The experiment is described as follows: ATG_GR_TRANS: Attagene TRANS-FACTORIAL HepG2 Assay for human Glucocorticoid Receptor (GR) (AID 2282978).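 Further: activators score as hits since higher reporter transcript over DMSO is fitted.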 The conditions noted are these: HepG2 Attagene TRANS GR reporter, mRNA transcription. Summed up: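 Transiently transfected HepG2 cells express chimeric NR-GAL4 proteins acting on GAL4-UAS reporter units. Compounds are applied for 24 h. mRNA induction over DMSO is measured by capillary electrophoresis.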
Glucocorticoid receptor (Homo sapiens), sequence (P04150 whole entry, looked up, the tested form may be a part): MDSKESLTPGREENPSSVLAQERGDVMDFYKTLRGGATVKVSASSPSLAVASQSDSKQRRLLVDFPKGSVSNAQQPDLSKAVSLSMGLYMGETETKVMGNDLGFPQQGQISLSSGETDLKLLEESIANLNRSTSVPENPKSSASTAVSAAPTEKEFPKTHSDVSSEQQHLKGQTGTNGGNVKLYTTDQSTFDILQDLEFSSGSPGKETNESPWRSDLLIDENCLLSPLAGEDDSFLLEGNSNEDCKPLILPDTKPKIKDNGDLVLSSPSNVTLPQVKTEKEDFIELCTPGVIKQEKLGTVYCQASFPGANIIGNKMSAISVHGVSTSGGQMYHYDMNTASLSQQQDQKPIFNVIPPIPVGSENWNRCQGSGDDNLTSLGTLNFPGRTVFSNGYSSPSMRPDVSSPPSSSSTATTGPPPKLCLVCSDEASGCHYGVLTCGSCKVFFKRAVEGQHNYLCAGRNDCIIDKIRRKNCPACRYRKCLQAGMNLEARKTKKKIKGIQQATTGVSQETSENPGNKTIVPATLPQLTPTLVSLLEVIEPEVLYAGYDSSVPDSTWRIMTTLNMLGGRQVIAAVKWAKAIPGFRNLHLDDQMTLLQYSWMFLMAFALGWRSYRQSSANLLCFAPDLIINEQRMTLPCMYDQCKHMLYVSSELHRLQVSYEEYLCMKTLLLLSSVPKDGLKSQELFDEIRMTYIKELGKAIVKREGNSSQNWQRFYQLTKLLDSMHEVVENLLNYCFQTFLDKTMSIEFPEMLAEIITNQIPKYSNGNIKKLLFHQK

In experiment [15] the target is Oxysterols receptor LXR-alpha (Homo sapiens) (UniProt Q13133). Briefly: ATG_LXRa_TRANS: Attagene TRANS-FACTORIAL HepG2 Assay for human Liver X Receptor alpha (LXRa) (AID 2282980). The conditions noted are these: HepG2 Attagene TRANS reporter, LXRa transactivation. In a few lines:
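HepG2 cells transiently transfected with GAL4-UAS reporter units for chimeric NR-Gal4 proteins, exposed to chemicals for 24 h. Reporter mRNA quantified by RT-PCR and capillary electrophoresis; gain of signal fitted relative to DMSO.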

In experiment [16] the target is Oxysterols receptor LXR-beta (Homo sapiens) (UniProt P55055). The experiment is described as follows: ATG_LXRb_TRANS: Attagene TRANS-FACTORIAL HepG2 Assay for human Liver X Receptor beta (LXRb) (AID 2282981). The conditions noted are these: HepG2 Attagene TRANS GAL4-LXRb reporter, mRNA. Summed up: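 Multiplexed reporter assay, HepG2, 24 h dosing. Fluorescence of labelled RT-PCR products after capillary electrophoresis gives transcript level; positive fitting direction relative to DMSO.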

Experiment [17] deals with Hepatocyte nuclear factor 4-alpha (Homo sapiens) (UniProt P41235). Briefly: ATG_HNF4a_TRANS: Attagene TRANS-FACTORIAL HepG2 Assay for human Hepatocyte Nuclear Factor 4 alpha (HNF4a) (AID 2282982). The settings on record: HepG2 HNF4a transactivation reporter, mRNA readout. In a few lines:
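Endpoint reflects transcriptional activation of a GAL4-UAS reporter by an HNF4a-GAL4 chimera in transfected HepG2 cells, 24 h post-dosing. Fluorescence from RT-PCR products separated by capillary electrophoresis; DMSO baseline.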

In experiment [18] the target is Nuclear receptor subfamily 1 group I member 3 (Homo sapiens) (UniProt Q14994). The experiment is described as follows: ATG_CAR_TRANS: Attagene TRANS-FACTORIAL HepG2 Assay for human Constitutive Androstane Receptor (CAR) (AID 2282969).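 Further: activators raise reporter mRNA above DMSO so AC50 marks induction.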 The conditions noted are these: HepG2 Attagene TRANS-FACTORIAL CAR reporter. In a few lines:
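Transiently transfected HepG2, multiplex TRANS reporters (CAR-Gal4 chimera driving GAL4-UAS reporter). 24 h dosing. Readout: reporter transcript by RT-PCR + capillary electrophoresis, fluorescence intensity; positive direction vs DMSO.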

Inconclusive results are not listed. Activity calls are given as the source filed them. How the source made its calls, unless noted: active means hit-call score of the fitted dose curve at least 0.9, where 1 is the maximum; inconclusive means response in the unintended direction; inactive means score below 0.9.

Transcriptional activator Myb (Homo sapiens), sequence (P10242 whole entry, looked up): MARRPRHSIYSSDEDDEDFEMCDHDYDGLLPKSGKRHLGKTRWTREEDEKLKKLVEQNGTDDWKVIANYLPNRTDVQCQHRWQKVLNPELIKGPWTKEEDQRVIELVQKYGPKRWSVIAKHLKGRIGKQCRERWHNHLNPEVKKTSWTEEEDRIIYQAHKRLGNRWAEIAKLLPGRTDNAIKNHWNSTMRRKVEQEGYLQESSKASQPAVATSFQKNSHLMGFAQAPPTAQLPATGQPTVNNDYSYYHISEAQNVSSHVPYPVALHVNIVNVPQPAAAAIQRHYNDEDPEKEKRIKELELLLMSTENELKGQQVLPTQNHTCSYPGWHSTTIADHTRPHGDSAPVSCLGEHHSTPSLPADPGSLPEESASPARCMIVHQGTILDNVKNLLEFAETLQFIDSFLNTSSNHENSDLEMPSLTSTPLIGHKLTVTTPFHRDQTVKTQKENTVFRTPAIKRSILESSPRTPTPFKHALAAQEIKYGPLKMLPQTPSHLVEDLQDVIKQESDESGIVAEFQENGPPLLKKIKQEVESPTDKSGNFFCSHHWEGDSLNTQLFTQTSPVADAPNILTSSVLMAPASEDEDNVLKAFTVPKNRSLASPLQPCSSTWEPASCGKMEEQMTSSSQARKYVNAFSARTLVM
Estrogen receptor (Homo sapiens), sequence (P03372 whole entry, looked up, the tested form may be a part): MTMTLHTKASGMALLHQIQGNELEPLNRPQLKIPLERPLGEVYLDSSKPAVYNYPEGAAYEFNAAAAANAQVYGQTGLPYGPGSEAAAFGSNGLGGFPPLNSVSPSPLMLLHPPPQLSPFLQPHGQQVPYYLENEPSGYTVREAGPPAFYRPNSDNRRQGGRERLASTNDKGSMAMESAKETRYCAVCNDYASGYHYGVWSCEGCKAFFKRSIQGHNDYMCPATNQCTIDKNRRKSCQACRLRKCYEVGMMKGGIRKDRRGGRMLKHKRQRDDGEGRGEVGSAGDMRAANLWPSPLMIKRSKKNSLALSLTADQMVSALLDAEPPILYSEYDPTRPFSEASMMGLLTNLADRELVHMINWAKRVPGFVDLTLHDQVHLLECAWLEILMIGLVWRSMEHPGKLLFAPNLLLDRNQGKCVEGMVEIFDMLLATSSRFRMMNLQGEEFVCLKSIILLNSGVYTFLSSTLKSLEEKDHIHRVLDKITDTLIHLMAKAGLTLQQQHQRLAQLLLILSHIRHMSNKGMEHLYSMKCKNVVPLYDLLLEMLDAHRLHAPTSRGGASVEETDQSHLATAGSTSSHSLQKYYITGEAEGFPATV
Bile acid receptor (Homo sapiens), sequence (Q96RI1 whole entry, looked up, the tested form may be a part): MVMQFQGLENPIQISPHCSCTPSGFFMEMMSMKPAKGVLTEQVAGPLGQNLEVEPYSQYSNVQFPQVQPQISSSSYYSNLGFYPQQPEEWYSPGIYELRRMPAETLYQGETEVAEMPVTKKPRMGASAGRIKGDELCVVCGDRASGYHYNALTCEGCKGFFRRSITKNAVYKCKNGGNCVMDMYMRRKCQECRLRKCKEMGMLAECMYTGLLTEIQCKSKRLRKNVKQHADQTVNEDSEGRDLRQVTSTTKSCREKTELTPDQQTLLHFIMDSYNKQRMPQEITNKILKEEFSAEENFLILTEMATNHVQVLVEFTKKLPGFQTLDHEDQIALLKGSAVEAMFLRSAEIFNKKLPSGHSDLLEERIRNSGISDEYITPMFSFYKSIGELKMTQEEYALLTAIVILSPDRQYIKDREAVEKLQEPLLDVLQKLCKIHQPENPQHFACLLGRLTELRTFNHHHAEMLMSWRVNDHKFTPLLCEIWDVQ
Oxysterols receptor LXR-alpha (Homo sapiens), sequence (Q13133 whole entry, looked up, the tested form may be a part): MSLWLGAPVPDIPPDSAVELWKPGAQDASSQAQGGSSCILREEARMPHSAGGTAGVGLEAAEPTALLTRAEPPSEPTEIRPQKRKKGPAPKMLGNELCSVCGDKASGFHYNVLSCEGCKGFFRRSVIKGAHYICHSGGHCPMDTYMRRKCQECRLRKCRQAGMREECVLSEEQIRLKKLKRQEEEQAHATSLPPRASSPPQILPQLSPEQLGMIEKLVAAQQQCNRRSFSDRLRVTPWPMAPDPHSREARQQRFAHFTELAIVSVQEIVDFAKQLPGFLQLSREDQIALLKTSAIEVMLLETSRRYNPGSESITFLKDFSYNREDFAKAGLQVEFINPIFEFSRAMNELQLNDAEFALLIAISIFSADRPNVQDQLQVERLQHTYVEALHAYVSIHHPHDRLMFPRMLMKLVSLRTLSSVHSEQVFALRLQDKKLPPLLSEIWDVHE
Hepatocyte nuclear factor 4-alpha (Homo sapiens), sequence (P41235 whole entry, looked up, the tested form may be a part): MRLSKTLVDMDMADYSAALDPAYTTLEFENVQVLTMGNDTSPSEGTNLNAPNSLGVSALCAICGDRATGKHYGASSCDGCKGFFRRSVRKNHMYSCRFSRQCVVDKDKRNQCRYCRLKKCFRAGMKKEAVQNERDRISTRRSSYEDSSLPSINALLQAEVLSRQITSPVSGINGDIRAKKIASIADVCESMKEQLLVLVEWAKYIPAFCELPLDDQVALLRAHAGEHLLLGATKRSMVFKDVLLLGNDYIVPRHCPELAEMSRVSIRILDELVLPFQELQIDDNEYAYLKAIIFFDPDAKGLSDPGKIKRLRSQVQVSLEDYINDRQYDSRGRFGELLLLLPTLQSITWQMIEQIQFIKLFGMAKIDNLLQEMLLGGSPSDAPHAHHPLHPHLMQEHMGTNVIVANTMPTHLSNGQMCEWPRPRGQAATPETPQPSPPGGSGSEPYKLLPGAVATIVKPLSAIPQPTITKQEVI
Steroid hormone receptor ERR1 (Homo sapiens), sequence (P11474 whole entry, looked up, the tested form may be a part): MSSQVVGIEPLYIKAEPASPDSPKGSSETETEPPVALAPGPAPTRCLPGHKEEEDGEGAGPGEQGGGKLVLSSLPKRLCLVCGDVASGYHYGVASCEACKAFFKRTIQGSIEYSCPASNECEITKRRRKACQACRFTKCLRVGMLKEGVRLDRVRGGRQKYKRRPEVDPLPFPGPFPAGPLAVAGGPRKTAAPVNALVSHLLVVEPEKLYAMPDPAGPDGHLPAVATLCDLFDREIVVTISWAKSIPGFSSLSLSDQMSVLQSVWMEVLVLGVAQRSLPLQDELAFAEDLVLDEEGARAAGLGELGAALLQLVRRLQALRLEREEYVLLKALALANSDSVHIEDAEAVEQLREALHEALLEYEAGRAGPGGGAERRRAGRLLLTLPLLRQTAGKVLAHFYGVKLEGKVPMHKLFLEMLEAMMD
Estrogen-related receptor gamma (Homo sapiens), sequence (P62508 whole entry, looked up, the tested form may be a part): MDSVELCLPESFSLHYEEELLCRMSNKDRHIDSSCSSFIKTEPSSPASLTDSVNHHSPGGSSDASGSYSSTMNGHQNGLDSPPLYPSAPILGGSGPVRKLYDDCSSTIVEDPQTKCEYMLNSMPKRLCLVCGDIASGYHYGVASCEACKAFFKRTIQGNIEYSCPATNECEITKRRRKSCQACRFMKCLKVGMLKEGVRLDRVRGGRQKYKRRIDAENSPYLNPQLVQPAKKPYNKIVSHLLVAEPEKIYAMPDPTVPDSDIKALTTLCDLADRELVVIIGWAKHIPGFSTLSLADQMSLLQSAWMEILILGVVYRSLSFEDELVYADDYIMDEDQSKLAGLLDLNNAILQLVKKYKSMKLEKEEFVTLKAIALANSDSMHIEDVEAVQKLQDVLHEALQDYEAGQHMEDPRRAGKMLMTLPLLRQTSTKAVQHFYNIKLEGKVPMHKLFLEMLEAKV

Turning to `CC(c1ccccc1)(c1ccc(O)cc1)c1ccc(O)cc1`, the compound was called inactive in experiment [1], in experiment [3], in experiment [5], in experiment [6], in [8] and in experiment [9]. The outcome in experiment [11] and in [12] was inactive. Moreover, the AC50 in experiment [2] is 0.145 µM (active); in experiment [4], 15 µM (active); in [7], 12.5 µM (active); in [10], 18.2 µM (active).

As to `Nc1ccc(Br)cc1`, the outcome in experiment [1], in experiment [2], in experiment [4], in [5], in experiment [13] and in [7] was inactive. In addition, the compound was called inactive in [15], in experiment [16], in experiment [17], in experiment [8], in experiment [9] and in experiment [11]. Also, in [12], the call was inactive. Further, in experiment [14], the AC50 is 100 µM (active).

In the case of `CC(C)O.CC(C)O.OCCN(CCO)CCO.OCCN(CCO)CCO.[Ti]`, the compound was called inactive in [1], in experiment [18], in experiment [4], in experiment [13], in experiment [15] and in experiment [16]. In addition, the compound was called inactive in experiment [8], in experiment [9], in [11] and in experiment [12].

Take `CC(C)[C@H](C(=O)OC(C#N)c1cccc(Oc2ccccc2)c1)c1ccc(OC(F)F)cc1` (stereo partly drawn): the result in [1], in experiment [18], in experiment [3], in experiment [4], in experiment [13] and in experiment [6] was inactive. In addition, the outcome in experiment [14], in [8], in [9], in [10], in experiment [11] and in experiment [12] was inactive.

As to `O=NN1CCCCCCC1`, the compound was called inactive in experiment [1], in experiment [18], in experiment [2], in experiment [4], in [13] and in experiment [14]. In addition, the compound was classed as inactive in experiment [7], in experiment [16], in experiment [17], in experiment [8], in experiment [9] and in [11]. Besides, the compound was classed as inactive in experiment [12].

As for `C=CC(=O)OCC(COC(=O)C=C)(COC(=O)C=C)COC(=O)C=C`, the compound was called inactive in [1], in [2], in [3], in experiment [7], in [8] and in [12]. In addition, the AC50 in experiment [4] is 8.13 µM (active); in [6] it was 100 µM (active); in [17], 44.6 µM (active); in [11], 24.5 µM (active).

For `CC1(C)[C@H](/C=C2\CCSC2=O)[C@@H]1C(=O)OCc1coc(Cc2ccccc2)c1`, the outcome in experiment [1], in experiment [18], in experiment [4], in experiment [15], in experiment [17] and in experiment [8] was inactive. The result in experiment [9], in experiment [10], in experiment [11] and in experiment [12] was inactive.

On to `O=[N+]([O-])c1cccc2ccccc12`, for which the compound was called inactive in experiment [1], in experiment [3], in [4], in experiment [5], in experiment [13] and in experiment [6]. In addition, the compound was classed as inactive in [17], in experiment [8], in [9], in experiment [11] and in [12]. Further, the AC50 in [2] is 39.9 µM (active).

Usually AC50 stands for the concentration at which the activity in the assay is half-maximal.
